Measurements published in PubChem BioAssay AID1508625 (Wald Lab, School of Medicine, Case Western Reserve …, 2021).

Assay: enhancers of NK cell killing of ovarian tumor cells, primary screen, imaging, OVCAR3, primary NK cells, calcein-AM imaging (AID 1508625);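 note: compound given to NK cells 16 h before adding targets at 1.5 to 1 ratio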
Details: OVCAR3 lysis by primary NK cells, at 5 µM; z-score: measured here: robust Z-score, single-point normalisation

Row | Compound | corrected activity, negative = more killing | z-score
1 | C=CCN1C(=O)C(=Cc2ccc(OCc3ccccc3Cl)c(OC)c2)SC1=S | -6.24% | -1.98
2 | Cc1cc(C)n(C(=O)c2ccc(S(=O)(=O)N3CCCCCC3)cc2)n1 | -2.63% | -1.46
3 | COc1c(Cl)cccc1NC(=O)c1cccc2ccccc12 | -3.52% | -1.31
4 | CC(=O)Nc1ccc(N2C(=O)C3C4CC(C(Br)C4Br)C3C2=O)cc1 (stereo not given) | -2.24% | -0.796
5 | O=C(CSCc1ccccc1F)N1CCc2ccccc21 | -9.83% | -2.65
6 | CCOc1ccc2nc(SCC(=O)Nc3ccccc3C(=O)O)sc2c1 | -4.64% | -1.75
7 | COc1ccc(Cn2c(=S)[nH]c3cc(C(=O)NCc4ccccc4Cl)ccc3c2=O)cc1 | -10.8% | -3.45
8 | O=C(Nc1ccccc1C(=O)O)c1cc(S(=O)(=O)Nc2ccc(Br)cc2)ccc1Cl | -14.5% | -3.06
9 | COc1ccc(N(CC(=O)Nc2c(C)n(C)n(-c3ccccc3)c2=O)S(C)(=O)=O)c(OC)c1 | -0.645% | -0.246
10 | O=S(=O)(c1ccc(Br)c2nsnc12)N1CCC(Cc2ccccc2)CC1 | -3.43% | -1.06
11 | CC1=NN(C(=O)C(C)C)C(O)(c2ccccc2)C1 (stereo not given) | -7.14% | -3.83
12 | CCOC(=O)CCN1C(=O)C(=Cc2cccc(OC)c2)SC1=S | -4.87% | -1.55
13 | Cc1sc2c(c1C)c(=O)n(CCc1ccccc1)c(=O)n2Cc1cccc([N+](=O)[O-])c1 | -2.58% | -0.733
14 | O=[N+]([O-])c1ccc(C=Nn2c(CO)nc3ccccc32)cc1 | -5.03% | -1.6
15 | COc1ccc(-c2ccc3c(N)c(C(=O)NCc4ccc(C(F)(F)F)cc4)sc3n2)cc1 | -1.13% | -0.339
16 | CCOc1ccc(S(=O)(=O)NC(C)C)c2cccnc12 | -3.65% | -1.16
17 | CN(C)CCSc1nnnn1-c1ccccc1 | -4.18% | -1.86
18 | CCCCNC(=O)c1c[nH]c2ccc(S(=O)(=O)Nc3cccc(SC)c3)cc2c1=O | -1.92% | -0.471
19 | COc1cc(OC)cc(C(=O)N2CCN(C3CCC(C)CC3)CC2)c1 (stereo not given) | -1.69% | -0.755
20 | CCOc1ccc(NC(=O)Cn2c(=O)n(CCc3ccccc3)c(=O)c3c4c(sc32)CCCC4)cc1 | -8.33% | -2.36
21 | N=C1NC(=O)C(=Cc2ccc(F)cc2)S1 | -5.91% | -2.51
22 | CCCCOc1ccc(C(=O)N2CCN(C(=O)N(C)C)CC2)cc1 | -0.23% | -0.128
23 | FC(F)(F)c1cc(-c2cccs2)nc2nc(=S)[nH]n12 | -2.93% | -0.791
24 | CC(=O)CC(O)(c1ccccc1)C(F)(F)F (stereo not given) | 0.173% | 0.0551
25 | N#Cc1cc2c(N)c(C(=O)Nc3ccccc3Oc3ccccc3)sc2nc1N | 0.0831% | 0.0248
26 | CN1C(=O)c2ccccc2Sc2ccc(C(=O)O)cc21 | -8.06% | -2.17
27 | CC1CCN(CCCCCOc2ccccc2Br)CC1 | -0.201% | -0.0828

Row | Compound | corrected activity, negative = more killing | z-score
28 | CNC(=O)C(C)Oc1cccc(Cl)c1 (stereo not given) | -2.63% | -1.46
29 | COc1cc(OC)c(OC)cc1CN1CCN(C(=O)c2ccncc2)CC1 | -2.22% | -0.992
30 | CCOC(=O)CC(NCc1ccc(Cl)c([N+](=O)[O-])c1)c1cccs1 (stereo not given) | -7.84% | -2.12
31 | Cc1ccccc1NC(=O)OCc1ccccc1 | -1.84% | -1.03
32 | COC(=O)c1ccc(COC(=O)c2ccccc2Cl)cc1 | -2.71% | -1.51
33 | CCn1cnc2sc(C(=O)Nc3cccc([N+](=O)[O-])c3)c(C)c2c1=O | -2.56% | -0.931
34 | O=C1c2ccccc2C(=O)c2c1cc(F)cc2N1CCCCC1 | -1.34% | -0.401
35 | Cc1cc(C)nc(N=C(N)Nc2cccc(F)c2)n1 | 0.14% | 0.0433
36 | COc1ccccc1CNc1nc(-c2ccc(Br)cc2)nc2ccccc12 | -2.39% | -1.28
37 | COc1ccccc1N1C(=O)C2C(C(C)=O)=NN(c3ccc(Cl)cc3)C2C1=O (stereo not given) | -1.87% | -0.704
38 | CC1(C)CC(c2csc(N)n2)CCO1 (stereo not given) | -2.99% | -1.14
39 | O=C(O)C1CSC(c2cccs2)=N1 (stereo not given) | -4.41% | -1.19
40 | Cc1cccc(C)c1OCCCCCCN1CCOCC1 | -1.15% | -0.473
41 | Cc1ccc(-n2ncc3c(=O)[nH]c(SCC(C)C)nc32)cc1C | -9.35% | -2.29
42 | CSc1nnc2c(n1)OC(c1ccc(OCC(=O)O)cc1)Nc1ccccc1-2 (stereo not given) | -2.58% | -0.915
43 | FC(F)(F)c1ccc(Oc2cccc(C(F)(F)F)c2)nc1 | -1.98% | -1.1
44 | COCCCNCCOc1c(Cl)cc(C)cc1Br | -4.25% | -1.58
45 | Cn1c(SCC(=O)c2ccccc2)nc2c([nH]c3ccccc32)c1=O | -5.65% | -1.41
46 | CCOc1ccc2nc(NC(=O)CCC(=O)OCC(F)(F)F)sc2c1 | -3.74% | -1.41
47 | CC1=C(C(=O)OCCc2ccccc2)C(c2coc3ccc(C)cc3c2=O)C2=C(CC(c3cccs3)CC2=O)N1 (stereo not given) | 0.37% | 0.141
48 | COc1cc(NS(=O)(=O)c2ccc(NC(=O)c3ccc(OC)c(OC)c3)cc2)ncn1 | -3.26% | -1.01
49 | COc1ccccc1CNC(=O)CCS(=O)(=O)Cc1ccccc1C | -4.37% | -1.18
50 | COC(=O)C1C(=O)C2=C(CC1C)NC(C)=C(C(=O)OC1CCCC1)C2c1ccccc1OC(C)C (stereo not given) | -2.11% | -0.524
51 | COc1ccc2ccccc2c1C=Nc1cc(C)ccc1C | -0.753% | -0.32
52 | c1ccc(-c2nnc3n2C2(CCCCC2)Cc2ccccc2-3)cc1 | 0.806% | 0.417
53 | CCCCOc1ccc(C(=O)N2N=C(C)CC2(O)C(F)(F)F)cc1 (stereo not given) | -6.48% | -2.66
54 | O=C(NN=C1CCCCC1)C(=O)Nc1ccc(Cl)cc1 | -4.69% | -1.99

Row | Compound | corrected activity, negative = more killing | z-score
55 | CCOC(=O)c1ccc(NC(=O)CCc2ccccc2)cc1 | -3.6% | -1.15
56 | Cc1ccc(C)c(N=Cc2c(C)[nH]c3ccccc23)c1 | -2.79% | -1.18
57 | Cc1ccc2nc(-c3ccc(Cl)c(NC(=O)Cc4ccccc4)c3)oc2c1 | -3.3% | -1.77
58 | OC(CN1CCN(C2c3ccccc3-c3ccccc32)CC1)Cn1c2ccccc2c2ccccc21 (stereo not given) | -8.62% | -1.82
59 | CCCCOc1ccc(CN2CCN3CCCC3C2C)cc1 (stereo not given) | -3.8% | -1.66
60 | Cc1cc(C)c(CSc2nnc(C)s2)c(C)c1 | -5.76% | -1.78
61 | CCOc1ccc(S(=O)(=O)Nc2ccc(OC(F)(F)F)cc2)c2cccnc12 | -1.89% | -0.602
62 | O=C(Nc1nc(-c2ccc([N+](=O)[O-])cc2)cs1)c1ccccc1F | -1.2% | -0.252
63 | CC1(C)NN=C(N)SC1=O | -0.451% | -0.14
64 | CC1CCCC(C(=O)OCc2ccccc2)N1 (stereo not given) | -4.16% | -1.64
65 | COc1ccc(CNC(=O)CSc2nc3cc(C(F)(F)F)ccc3s2)cc1 | -4.55% | -2.53
66 | CCCC12CN3CC(C)(CN(C1)C31C(=O)Nc3ccc(Br)cc31)C2=O (stereo not given) | -2.13% | -0.876
67 | O=c1c(=Nc2ccccc2O)c(=O)c2ccccc12 | -2.51% | -0.945
68 | CCOc1ccc(-c2cc(C(=O)NN=Cc3cccnc3)[nH]n2)cc1 | -4.91% | -2.15
69 | COc1ccccc1NC(=O)c1ccccc1NC(=O)c1ccc(F)cc1 | -2.61% | -1.45
70 | O=C(COc1ccccc1F)N1CCc2ccccc2C1 | -4.1% | -1.68
71 | COc1ccc(NC(=O)NCCc2ccncc2)cc1 | 0.111% | 0.0619
72 | Cc1c(C(=O)Nc2cccc([N+](=O)[O-])c2)sc2ncn(CC(=O)N3CCOCC3)c(=O)c12 | -2.14% | -0.779
73 | CCC(Sc1nc(C)cc(C)n1)C(=O)Nc1nnc(C)s1 (stereo not given) | -9.03% | -2.8
74 | CCOC(=O)Cn1nc(-c2ccc(C)cc2)ccc1=O | -0.853% | -0.23
75 | N#Cc1c(NC(=O)CN2C(=O)C3CC=C(Cl)CC3C2=O)sc2c1CCC2 (stereo not given) | -0.241% | -0.0746
76 | CCC1CCCCN1C(=O)c1sc2ncn(Cc3ccccc3F)c(=O)c2c1C (stereo not given) | -3.67% | -1.34
77 | COC(=O)c1cc2nc(-c3ccccc3)cc(C)n2n1 | -2.69% | -1.39
78 | COc1cc(C(=S)N2CCCCC2)cc(OC)c1OC(=O)c1cccc2ccccc12 | -9.1% | -3.43
79 | COc1cc(NC(=O)c2cc(Cl)cc(Cl)c2OC)ccc1NC(=O)c1ccccc1Cl | -1.43% | -0.797
80 | CC(=O)C1C(=O)CC(c2ccccc2)CC1=O (stereo not given) | -5.17% | -2.04
